PubChem BioAssay (NCI)
“And” between values parts separate entries of the source, which are not always exact repeats. Equal values may be shown once. Compounds without any hit were thinned out: in the full panel of roughly 79,000, 15% have a hit. Rule as the data show it: active = growth inhibition above about 70%; inactive = the rest.

Assays:
[1] = NCI Yeast Anticancer Drug Screen. Data for the rad50 strain (AID 155);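 also: 0% = growth of vehicle-only cultures of the same strain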; details: S. cerevisiae rad50 strain growth inhibition, hits give high values; at 50.0 µM unless noted
Method in brief: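 Cells are treated with compound, grown, and their growth is then scored against vehicle-only cultures of the same repair-deficient yeast strain.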

[2] = NCI Yeast Anticancer Drug Screen. Data for the mec2-1 strain (AID 157); details: S. cerevisiae mec2-1 strain, hits give high values; at 50.0 µM unless noted
Method in brief: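 Using mec2-1 yeast: add compound, measure growth, express inhibition versus vehicle-treated cultures.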

[3] = NCI Yeast Anticancer Drug Screen. Data for the sgs1 mgt1 strain (AID 161);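 also: 0% = growth of cultures given vehicle only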; details: S. cerevisiae sgs1 mgt1 strain, hits give high values; at 50.0 µM unless noted
Method in brief: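 Yeast cells carrying a defined DNA-repair defect were exposed to test compounds. Growth inhibition was measured relative to vehicle-treated controls.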

[4] = NCI Yeast Anticancer Drug Screen. Data for the cln2 rad14 strain (AID 165);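 also: 0% = growth equal to vehicle treated cultures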; details: S. cerevisiae cln2 rad14 strain, hits give high values; at 50.0 µM unless noted
Method in brief: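 Yeast strain cln2 rad14, bearing defects in cell cycle control and DNA repair, serves as the test system; values reflect growth inhibition compared with vehicle.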

[5] = NCI Yeast Anticancer Drug Screen. Data for the bub3 strain (AID 167); details: S. cerevisiae bub3 mutant strain, hits give high values; at 50.0 µM unless noted
Method in brief: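 Part of a panel of yeast mutants defective in DNA damage repair or cell cycle regulation. Each strain is grown with compound, and inhibition is calculated relative to solvent-treated cultures.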

[6] = NCI Yeast Anticancer Drug Screen. Data for the mlh1 rad18 strain (AID 175); details: S. cerevisiae mlh1 rad18 strain growth inhibition, hits give high values; at 50.0 µM unless noted
Method in brief: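 Steps: expose repair-defective yeast to compound; measure growth; express inhibition against vehicle-treated controls.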

Measured: growth inhibition

COc1ccc(/C=C2\CNC/C(=C\c3ccc(OC)cc3)C2=O)cc1
inactive: [1] 34% | [2] 1.75% | [3] 55.2% | [4] 37.5% | [5] 15.3% | [6] 34.1%

OC1CC2CCCCC2CC1(O)c1ccc(OCc2ccccc2)c(OCc2ccccc2)c1 (centres undefined)
inactive: [1] 16.6% | [2] -9.55% | [3] -19% | [4] 14.8% | [5] 3.4% | [6] -5.2%

Cc1cc(C)c(C(=O)c2cccc(C)c2C(=O)O)c(C)c1
inactive: [1] 4% | [2] -20.8% | [3] 7.85% | [4] 14.1% | [5] 9.85% | [6] 18%

COc1ccccc1C1OC(N)=C(O)C1=O (centres undefined)
inactive: [1] -14.4% | [2] -5.15% | [3] 7.3% | [4] -15.3% | [5] -2.5% | [6] 13.9%

Cc1ccc(C(=O)NNC(=O)c2ccc(C)cc2)cc1
inactive: [1] -10.5% | [2] -18.4% | [3] -11.1% | [4] 2.8% | [5] -10.9% | [6] -5.15%

CCOC(=O)CSC#N
inactive: [1] -2.05% | [2] -0.85% | [3] 1.35% | [4] 7.4% | [5] 21.2% | [6] 2.9%

NCC(=O)c1ccc2cc(Br)c3ccccc3c2c1
inactive: [1] 5.7% | [2] 0.45% | [3] -1.2% | [4] 17.9% | [5] 12.4% | [6] 0.15%

CC(C)CNC(=O)c1ccccc1Cl
inactive: [1] -22.9% | [2] 20.1% | [3] -5.4% | [4] -32.4% | [5] 2.55% | [6] -11.1%

O=C(Cc1csc2ccccc12)NCC1CC1
inactive: [1] -17.4% | [2] -19.1% | [3] -0.45% | [4] 2.45% | [5] 11% | [6] -3.55%

CC12CCC([C@H](C(O)C3CCCCC3)C1=O)C2(C)C (some centres undefined)
inactive: [1] -2.7% | [2] -16.6% | [3] -12.8% | [4] 16.6% | [5] -5.7% | [6] -5.1%

CCN(CC)C(=O)c1cc(OC)c(C(=O)N(CC)CC)cc1OC
inactive: [1] -21.9% | [2] -0.35% | [3] 4.15% | [4] -15.2% | [5] -9.4% | [6] -8.2%

Brc1ccc(SSc2ccc(Br)cc2)cc1
inactive: [1] -12.8% and 3.2% | [2] 13.1% and -10.3% | [3] 3.45% and 5.3% | [4] -18.4% and -5.5% | [5] -3.15% and 9.8% | [6] 18.8% and 2.65%

[Cu+2].[NH-]CC(=O)NC(Cc1ccccc1)C(=O)O.[NH-]CC(=O)NC(Cc1ccccc1)C(=O)O (centres undefined)
inactive: [1] 30.9% | [2] 2.4% | [3] 10.6% | [4] 17.5% | [5] 0.9% | [6] 10.6%

O=[N+]([O-])c1ccc[nH]c1=S
inactive: [1] -5.15% | [2] -15.8% | [3] -20.4% | [4] -7.35% | [5] 23% | [6] -35.6%

Nc1ncnc2c1ncn2C1OC(COP(=O)(O)O)C(O)C1O (centres undefined)
inactive: [1] -9.65% and -9.3% | [2] 1.65% and -12.6% | [3] 15.6% and -9.1% | [4] 2.95% and 9.25% | [5] 0.85% and -17.9% | [6] -9% and -13.2%

CCCSc1ncnc2nc[nH]c12
inactive: [1] 23.6% | [2] -1% | [3] 9.7% | [4] -15.1% | [5] -13.7% | [6] 16.9%

Cc1nc2c(=O)[nH]c(=O)[nH]c2s1
inactive: [1] -12.6% | [2] 5.05% | [3] -4.2% | [4] -12% | [5] -7.5% | [6] -8.6%

Nc1cccc(B(O)O)c1
inactive: [1] -16.6% | [2] -65% | [3] -34.3% | [4] -5.75% | [5] -29.6% | [6] -15.8%

C=C1[C@@H](O)C[C@@H]2C[C@@]3(C)[C@H](C(C)(C)C[C@@H]3O)C12O (some centres undefined)
inactive: [1] -4.25% | [2] -17.5% | [3] -20.9% | [4] 5% | [5] -19% | [6] -20.2%

Cc1cc(NC(=O)C(=O)Cc2nc3ccccc3s2)ccc1Cl
inactive: [1] 25.9% | [2] 12.7% | [3] 21.9% | [4] 43.9% | [5] 10.9% | [6] 19.1%

O=C(O)COc1ccc(C2CCc3ccccc32)cc1 (centres undefined)
inactive: [1] 19.7% | [2] 7.3% | [3] -3.85% | [4] 16% | [5] 8.25% | [6] 0.7%

ClCc1ccccc1C(c1ccccc1)c1ccccc1
inactive: [1] -0.8% | [2] 20.4% | [3] 7.1% | [4] -32.1% | [5] 24.9% | [6] 21.9%

CC1CCC2C(C)C(=O)OC2C2(C)C(=O)C=CC12 (centres undefined)
inactive: [1] 11.9% | [2] -12.3% | [3] 13.7% | [4] 22.6% | [5] 2.7% | [6] -27.4%

Cc1ccc(SCC(O)=C2C(=O)CCCC2=O)cc1
inactive: [1] -11.4% | [2] -12.3% | [3] 15.1% | [4] -0.45% | [5] -2.25% | [6] -7.45%

CC(=O)OCC(C)O (centres undefined)
inactive: [1] 28% | [2] -9.7% | [3] 14.3% | [4] -0.3% | [5] 1.2% | [6] 2%

Cc1ccc(S(=O)(=O)Oc2ccc(Cl)c(C)c2)cc1
inactive: [1] 39.5% and -16.1% | [2] 6% and -11.8% | [3] 35.4% and -25.1% | [4] 14.1% and -74.5% | [5] 38.9% and 14.8% | [6] 17.8% and 5.1%

CC1=N[C@@H](C(=O)NCC(N)=O)Cc2c1[nH]c1ccccc21
inactive: [1] 11.7% | [2] 10.1% | [3] 8.65% | [4] -7.85% | [5] -4.25% | [6] 4.4%

Cc1cc(=O)n(-c2ccccc2)c(=O)[nH]1
inactive: [1] 1.2% | [2] 1.95% | [3] 1.5% | [4] 1.2% | [5] -4.25% | [6] -12%

O=C1/C(=C\c2ccccc2)Sc2cc[nH]c21
inactive: [1] 13.5% | [2] 1.3% | [3] 4.5% | [4] -1.95% | [5] -1.85% | [6] 17.2%

CC(=O)c1oc2cc([N+](=O)[O-])c3ccccc3c2c1C
inactive: [1] 14.7% | [2] -8.55% | [3] 26.3% | [4] 11.6% | [5] -5.35% | [6] 40.1%

CN(C)Cc1cc(C(=O)/C=C/c2ccc(Cl)c(Cl)c2)cc(CN(C)C)c1O
inactive: [1] -1.95% | [2] -14.4% | [3] 6.3% | [4] 31.9% | [5] 2.15% | [6] -3.3%

CNC(=O)NCCCCC(NC(=O)OCc1ccccc1)C(=O)OCc1ccccc1 (centres undefined)
inactive: [1] 3.15% | [2] -14% | [3] -37.2% | [4] -3.5% | [5] 1.15% | [6] -24.1%

NC(CSCCB(O)O)C(=O)O (centres undefined)
inactive: [1] -11.7% | [2] -15.2% | [3] -6.5% | [4] -14.6% | [5] -5% | [6] -20.4%

COC1(OC)CC2C(=O)N(Cc3ccccc3)C1CC2S(=O)(=O)c1ccccc1 (centres undefined)
inactive: [1] 6.7% | [2] -2.1% | [3] -16.1% | [4] 22.8% | [5] -2.3% | [6] 11.4%

O=C(NCCCl)Nc1c(Cl)cccc1Cl
inactive: [1] -4.6% | [2] 14.3% | [3] 6% | [4] -18.6% | [5] 1.8% | [6] -4.2%

CCOC(=O)c1c(C)cc(=O)oc1C
inactive: [1] -8.65% and 3.95% | [2] 7.55% and -1.6% | [3] -4.65% and -3.25% | [4] -31.3% and -11.1% | [5] 2.3% and -1.7% | [6] -11.8% and 8.75%

N#CC(C#N)=C1SC(=Nc2ccccc2)C(=Nc2ccccc2)N1c1ccccc1
inactive: [1] 11.6% | [2] 6.05% | [3] 19.2% | [4] 7.1% | [5] 21.6% | [6] 16.4%

CSC(=S)N/N=C(\C)c1cccs1
inactive: [1] 7.05% | [2] 1.85% | [3] 4.75% | [4] -50.9% | [5] -47.5% | [6] 10.8%

CC1CC(C)OC(c2ccc(Cl)cc2)O1 (centres undefined)
inactive: [1] 20.8% | [2] 14.5% | [3] 17.2% | [4] -28.8% | [5] -2.15% | [6] 19.1%
